In PubChem BioAssay (EPA / NIEHS) one finds outcome and AC50 data, which are given here for five compounds.

Several values for one entry are separate records, joined by “and”; a condition that tells them apart may be missing. Equal values may be shown once. Some structures have more than one record in an assay (separate samples or runs), and their calls can disagree. Activity calls are given as the source filed them. How the source made its calls: active means hit-call score of the fitted dose curve at least 0.9, where 1 is the maximum; inactive means score below 0.9.

A short description of test [1]: BSK_BF4T_SRB: Viability Assessment in the BioMAP Diversity Plus: BF4T Assay (AID 2284274). The settings on record: primary human bronchial epithelial cells with fibroblasts. An outline of the steps: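 Cytotoxicity measured as total protein: cells fixed with 10% TCA, stained with 0.1% SRB, read at 560 nm. Bronchial epithelial/dermal fibroblast co-culture, 24 h after dosing, with positive-direction fitting relative to DMSO.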

Read-out in test [2]: urokinase Plasminogen Activator (uPA), PLAU (gene 5328)
Kind of test: BSK_BF4T_uPA: BioMAP Diversity Plus: BF4T Assay for urokinase Plasminogen Activator (uPA) Biomarker Activity (AID 2284275). The settings on record: primary human bronchial epithelial cells with fibroblasts. A digest of the protocol: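 uPA levels measured by ELISA at 24 hours in BF4T cultures (bronchial epithelial cells plus dermal fibroblasts) and compared with DMSO; cytotoxicity tracked in parallel cultures by sulforhodamine B staining.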

Read-out in test [3]: Matrix Metallopeptidase 9 (MMP9), MMP9 (gene 4318)
Briefly: BSK_BF4T_MMP9: BioMAP Diversity Plus: BF4T Assay for Matrix Metallopeptidase 9 (MMP9) Biomarker Activity (AID 2284276). The settings on record: primary human bronchial epithelial cells with fibroblasts. A digest of the protocol: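 MMP-9 levels were measured by ELISA after 24 h exposure of bronchial epithelial cell/dermal fibroblast co-cultures, with DMSO as baseline. Parallel cultures were stained with 0.1% SRB after TCA fixation, read at 560 nm, to flag overt cytotoxicity.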

Read-out in test [4]: Intercellular Adhesion Molecule 1 (ICAM1), ICAM1 (gene 3383)
Kind of test: BSK_BE3C_ICAM1: BioMAP Diversity Plus: BE3C Assay for Intercellular Adhesion Molecule 1 (ICAM1) Biomarker Activity (AID 2284278).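 On outcome: cell-surface ICAM-1 protein level quantified by ELISA.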 The settings on record: primary human bronchial epithelial cells. A digest of the protocol:
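ICAM-1 quantified by ELISA and fitted against DMSO baseline, 24 h post-dosing in BE3C cultures of primary human lung bronchial epithelial cells. Cytotoxicity checked in parallel cultures by total protein SRB staining.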

Read-out in test [5]: Interferon-inducible T-cell alpha chemoattractant (ITAC), CXCL11 (gene 6373)
Kind of test: BSK_BE3C_ITAC: BioMAP Diversity Plus: BE3C Assay for Interferon-inducible T-cell alpha chemoattractant (ITAC) Biomarker Activity (AID 2284279). The settings on record: primary human bronchial epithelial cells. A digest of the protocol: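 The assay measures I-TAC levels by ELISA in human primary bronchial epithelial cell cultures 24 hours after chemical treatment. Values reflect signal increase over the DMSO baseline.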

Read-out in test [6]: Interleukin-8 (IL8), CXCL8 (gene 3576)
Briefly: BSK_BE3C_IL8: BioMAP Diversity Plus: BE3C Assay for Interleukin-8 (IL8) Biomarker Activity (AID 2284280). The settings on record: primary human bronchial epithelial cells. A digest of the protocol: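 Dose human bronchial epithelial cells with chemical; incubate 24 h; quantify IL-8 by ELISA; fit response upward versus DMSO controls.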

Read-out in test [7]: Epidermal growth factor receptor (EGFR), EGFR (gene 1956)
Kind of test: BSK_BE3C_EGFR: BioMAP Diversity Plus: BE3C Assay for Epidermal growth factor receptor (EGFR) Biomarker Activity (AID 2284281). The settings on record: primary human bronchial epithelial cells. An outline of the steps:
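ELISA read-out of EGFR levels on human bronchial epithelial primary cells collected 24 h post-dosing. DMSO served as negative control and baseline for gain-of-signal fitting.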

Read-out in test [8]: KRT18 (gene 3875)
Kind of test: BSK_BE3C_Keratin818: BioMAP Diversity Plus: BE3C Assay for Keratin 818 Biomarker Activity (AID 2284282). The settings on record: primary human bronchial epithelial cells. An outline of the steps: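 ELISA readout of Keratin 8/18 in human primary bronchial epithelial cultures after 24 h chemical exposure, DMSO baseline. Parallel SRB staining (0.1%, TCA-fixed, 560 nm) served as cytotoxicity check.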

Read-out in test [9]: Matrix Metallopeptidase 9 (MMP9), MMP9 (gene 4318)
Kind of test: BSK_BE3C_MMP9: BioMAP Diversity Plus: BE3C Assay for Matrix Metallopeptidase 9 (MMP9) Biomarker Activity (AID 2284283). The settings on record: primary human bronchial epithelial cells. An outline of the steps: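 Human primary bronchial epithelial cells exposed 24 h to compound. MMP9 quantified by ELISA. SRB total-protein staining of parallel cultures assesses cytotoxicity. Positive-direction fit relative to DMSO.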

Read-out in test [10]: Plasminogen activator inhibitor-1 (PAI1), SERPINE1 (gene 5054)
Kind of test: BSK_CASM3C_PAI1: BioMAP Diversity Plus: CASM3C Assay for Plasminogen activator inhibitor-1 (PAI1) Biomarker Activity (AID 2284284).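 Further: PAI-1 protein level measured by ELISA 24 h after dosing.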 The settings on record: primary human coronary artery smooth muscle cells.

Read-out in test [11]: Monocyte Chemoattractant Protein-1 (MCP1), CCL2 (gene 6347)
Kind of test: BSK_hDFCGF_MCP1: BioMAP Diversity Plus: hDFCGF Assay for Monocyte Chemoattractant Protein-1 (MCP1) Biomarker Activity (AID 2284285). The settings on record: primary human foreskin fibroblasts. An outline of the steps:
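MCP-1 ELISA readout was taken 24 hours after dosing primary human dermal fibroblasts in the hDFCGF system, with DMSO as baseline. Parallel sulforhodamine B staining of total protein tracked overt cytotoxicity.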

Read-out in test [12]: Vascular cell adhesion molecule 1 (VCAM1), VCAM1 (gene 7412)
Kind of test: BSK_IMphg_VCAM1: BioMAP Diversity Plus: IMphg Assay for Vascular cell adhesion molecule 1 (VCAM1) Biomarker Activity (AID 2284286). The settings on record: primary human endothelial cells with macrophages. A digest of the protocol: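 ELISA read-out of VCAM-1 on venular endothelial cell/macrophage co-cultures at 24 h post-treatment, with DMSO as baseline and positive-direction fitting. Parallel sulforhodamine B total-protein staining (560 nm) served as the overt cytotoxicity measure.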

Read-out in test [13]: Intercellular Adhesion Molecule 1 (ICAM1), ICAM1 (gene 3383)
Briefly: BSK_hDFCGF_ICAM1: BioMAP Diversity Plus: hDFCGF Assay for Intercellular Adhesion Molecule 1 (ICAM1) Biomarker Activity (AID 2284287). The settings on record: primary human foreskin fibroblasts. A digest of the protocol: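 ICAM-1 ELISA readout 24 h after dosing, DMSO as baseline, in human dermal foreskin fibroblast cultures. Cytotoxicity checked in parallel wells by SRB staining (0.1% SRB, 10% TCA fixation, 560 nm).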

Read-out in test [14]: CD40, CD40 (gene 958)
Kind of test: BSK_IMphg_CD40: BioMAP Diversity Plus: IMphg Assay for CD40 Biomarker Activity (AID 2284288). The settings on record: primary human endothelial cells with macrophages. A digest of the protocol:
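ELISA read-out of cell-surface CD40 at 24 h in human venular endothelial cell/macrophage co-cultures. Activity fitted in the positive direction against DMSO; parallel SRB staining (560 nm) gauges overt cytotoxicity.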

Read-out in test [15]: TIMP metallopeptidase inhibitor 2 (TIMP2), TIMP2 (gene 7077)
Briefly: BSK_hDFCGF_TIMP2: BioMAP Diversity Plus: hDFCGF Assay for TIMP metallopeptidase inhibitor 2 (TIMP2) Biomarker Activity (AID 2284289). The settings on record: primary human foreskin fibroblasts. A digest of the protocol: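 Primary human foreskin fibroblasts in the hDFCGF system, dosed for 24 h; TIMP-2 level measured by ELISA, fitted in the positive direction against DMSO; cytotoxicity checked in parallel by sulforhodamine B total protein staining.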

Read-out in test [16]: Interleukin-1 alpha (IL1a), IL1A (gene 3552)
Kind of test: BSK_IMphg_IL1a: BioMAP Diversity Plus: IMphg Assay for Interleukin-1 alpha (IL1a) Biomarker Activity (AID 2284290). The settings on record: primary human endothelial cells with macrophages. A digest of the protocol:
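IL-1α is quantified by ELISA at 24 h in the endothelial/macrophage IMphg co-culture, with gain of signal fitted relative to DMSO. Parallel SRB total-protein staining flags overt toxicity.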

Test [17] is described as follows: BSK_IMphg_SRB: Viability Assessment in the BioMAP Diversity Plus: IMphg Assay (AID 2284292).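 Further: measured one day after compound addition.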 The settings on record: primary human endothelial cells with macrophages. An outline of the steps: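 SRB viability endpoint: cultures of human endothelial cells plus macrophages fixed with 10% TCA, stained with 0.1% SRB, read at 560 nm 24 h post-dosing. Only gain-of-signal fitted, relative to DMSO.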

Read-out in test [18]: Interleukin-8 (IL8), CXCL8 (gene 3576)
Kind of test: BSK_IMphg_IL8: BioMAP Diversity Plus: IMphg Assay for Interleukin-8 (IL8) Biomarker Activity (AID 2284277). The settings on record: primary human endothelial cells with macrophages. A digest of the protocol: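 IL-8 levels were measured by ELISA 24 h after dosing in primary human venular endothelial cell–macrophage cultures, referenced to DMSO; parallel SRB staining monitored overt cytotoxicity.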

Turning to `C[Si](Cl)(Cl)CCC(F)(F)C(F)(F)C(F)(F)C(F)(F)C(F)(F)C(F)(F)F`, the outcome in test [1], in [2], in [3], in test [4], in test [5] and in test [6] was inactive. The result in test [7], in [8], in test [9], in test [10], in [11] and in [12] was inactive. Moreover, the result in test [13], in test [14], in [15] and in [16] was inactive. Further, the AC50 is 441 nM (active) in test [11], 2.46 µM (active) in test [13] and 0.236 µM (active) in test [15].
Turning to `C=CC(=O)OCC(F)(F)C(F)(F)C(F)(F)C(F)(F)C(F)(F)C(F)(F)C(F)(F)C(F)F`, the result in test [1], in [2], in [3], in test [4], in test [5] and in test [6] was inactive. For the same compound, the result in test [7], in test [8], in [9], in [10], in [11] and in [12] was inactive. The outcome in test [13], in test [14], in [15] and in test [16] was inactive. Also, the figures for the AC50 in test [11] and in test [13] were 6810 nM (active) and 20.3 µM (active), respectively.
`CCN(CCO)S(=O)(=O)C(F)(F)C(F)(F)C(F)(F)C(F)(F)C(F)(F)C(F)(F)C(F)(F)C(F)(F)F`: the outcome in test [1], in test [2], in test [3], in test [4], in test [8] and in test [10] was inactive. Further, the outcome in [12], in test [13], in [14], in [15] and in [16] was inactive. The AC50 was 51.6 µM (active) in test [4]; 47.1 µM (active) and 42.6 µM (active) in [5]; 19.3 µM (active) and 11.8 µM (active) in test [6]; 23.2 µM (active) and 13.9 µM (active) in test [7]; 21.5 µM (active) and 43.3 µM (active) in test [9]; 32.7 µM (active) and 30 µM (active) in [11]. Further, the AC50 is 39 µM (active) in [12] and 36.9 µM (active) in [14].
In the case of `NS(=O)(=O)C(F)(F)C(F)(F)C(F)(F)C(F)(F)C(F)(F)C(F)(F)F`, the result in test [1], in test [2], in [3], in [4], in [5] and in [7] was inactive. The result in test [8], in test [10], in test [11], in test [12], in test [13] and in test [15] was inactive. In addition, the outcome in [16] and in test [17] was inactive. The AC50 in test [5] is 30 µM (active); in test [6], 25.1 µM (active) and 15.2 µM (active); in test [9], 13.9 µM (active) and 15 µM (active); in test [14] it was 39.5 µM (active) and 25.4 µM (active); in [15] it was 54.6 µM (active); in test [16], 6.98 µM (active).
In the case of `O=S(=O)(OCC(F)(F)F)C(F)(F)C(F)(F)C(F)(F)C(F)(F)F`, the result in test [1], in [2], in test [3], in test [18], in test [4] and in test [5] was inactive. For the same compound, the result in test [6], in [7], in test [8], in test [9], in test [10] and in test [11] was inactive. In addition, the result in test [12], in test [13], in [14], in test [15] and in [16] was inactive. Also, in test [9], the AC50 is 6.24 µM (active).

One may read the AC50 as the concentration giving half of the maximal activity seen.
